# Experimental data reported in the supplement of paper PMC4466140.
# What was measured:
# Experiment in all cases: SPOT peptide array binding signal intensity (averaged, normalized) (arbitrary units (background-subtracted, floor 0; scale differs between SH3 domains)); higher = stronger binding of the SH3 domain to the peptide
# [1] = molecular target: AgAbp1
# Summary of the method: (§1)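 To measure binding, SH3 domains from four yeast species were fused to GST, expressed in E. coli BL21(DE3) and purified on glutathione Sepharose. Each domain was incubated at 10 μg/ml overnight at 4°C on cellulose membranes with synthetic 15-mer peptides whose cysteines were replaced by serines. Anti-GST antibody, an HRP anti-mouse secondary and luminol were used for detection, and images were quantified with Genespotter. Reported binding signal is normalized, background-subtracted spot intensity averaged over replicates, in arbitrary units that differ between domains.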
# [2] = molecular target: AgBbc1
# Summary of the method: as §1
# [3] = molecular target: AgBem1-D1
# Summary of the method: as §1
# [4] = molecular target: AgBzz1-D1
# Summary of the method: as §1
# [5] = molecular target: AgBzz1-D2
# Summary of the method: as §1
# [6] = molecular target: AgCyk3
# Summary of the method: as §1
# [7] = molecular target: AgFus1
# Summary of the method: as §1
# [8] = molecular target: AgHof1
# Summary of the method: as §1
# [9] = molecular target: AgHse1
# Summary of the method: as §1
# [10] = molecular target: AgLsb1
# Summary of the method: as §1
# [11] = molecular target: AgLsb4
# Summary of the method: as §1
# [12] = molecular target: AgMyo5
# Summary of the method: as §1
# [13] = molecular target: AgNbp2
# Summary of the method: as §1
# [14] = molecular target: AgRvs167
# Summary of the method: as §1
# [15] = molecular target: AgSho1
# Summary of the method: as §1
# [16] = molecular target: AgSla1-D1-D2
# Summary of the method: as §1
# [17] = molecular target: AgSla1-D3
# Summary of the method: as §1
# [18] = molecular target: CaAbp1-D1
# Summary of the method: as §1
# [19] = molecular target: CaAbp1-D2
# Summary of the method: as §1
# [20] = molecular target: CaBbc1
# Summary of the method: as §1
# [21] = molecular target: CaBem1-D1
# Summary of the method: as §1
# [22] = molecular target: CaBzz1-D1
# Summary of the method: as §1
# [23] = molecular target: CaBzz1-D2
# Summary of the method: as §1
# [24] = molecular target: CaCyk3
# Summary of the method: as §1
# [25] = molecular target: CaFus1
# Summary of the method: as §1
# [26] = molecular target: CaHof1
# Summary of the method: as §1
# [27] = molecular target: CaHse1
# Summary of the method: as §1
# [28] = molecular target: CaLsb1
# Summary of the method: as §1
# [29] = molecular target: CaLsb4
# Summary of the method: as §1
# [30] = molecular target: CaMyo5
# Summary of the method: as §1
# [31] = molecular target: CaNbp2
# Summary of the method: as §1
# [32] = molecular target: CaRvs167
# Summary of the method: as §1
# [33] = molecular target: CaRvs167-3
# Summary of the method: as §1
# [34] = molecular target: CaSho1
# Summary of the method: as §1
# [35] = molecular target: CaSla1-D1-D2
# Summary of the method: as §1
# [36] = molecular target: CaSla1-D3
# Summary of the method: as §1
# [37] = molecular target: ScAbp1
# Summary of the method: as §1
# [38] = molecular target: ScBbc1
# Summary of the method: as §1
# [39] = molecular target: ScBem1-D1
# Summary of the method: as §1
# [40] = molecular target: ScBzz1-D1
# Summary of the method: as §1
# [41] = molecular target: ScBzz1-D2
# Summary of the method: as §1
# [42] = molecular target: ScCyk3
# Summary of the method: as §1
# [43] = molecular target: ScFus1
# Summary of the method: as §1
# [44] = molecular target: ScHof1
# Summary of the method: as §1
# [45] = molecular target: ScHse1
# Summary of the method: as §1
# [46] = molecular target: ScLsb1
# Summary of the method: as §1
# [47] = molecular target: ScLsb2
# Summary of the method: as §1
# [48] = molecular target: ScLsb3
# Summary of the method: as §1
# [49] = molecular target: ScLsb4
# Summary of the method: as §1
# [50] = molecular target: ScMyo3
# Summary of the method: as §1
# [51] = molecular target: ScMyo5
# Summary of the method: as §1
# [52] = molecular target: ScNbp2
# Summary of the method: as §1
# [53] = molecular target: ScPex13
# Summary of the method: as §1
# [54] = molecular target: ScRvs167
# Summary of the method: as §1
# [55] = molecular target: ScSho1
# Summary of the method: as §1
# [56] = molecular target: ScSla1-D1-D2
# Summary of the method: as §1
# [57] = molecular target: ScSla1-D3
# Summary of the method: as §1
# [58] = molecular target: SpAbp1-D1
# Summary of the method: as §1
# [59] = molecular target: SpBbc1
# Summary of the method: as §1
# [60] = molecular target: SpBzz1-D1
# Summary of the method: as §1
# [61] = molecular target: SpBzz1-D2
# Summary of the method: as §1
# [62] = molecular target: SpCyk3
# Summary of the method: as §1
# [63] = molecular target: SpHof1
# Summary of the method: as §1
# [64] = molecular target: SpHof1-2
# Summary of the method: as §1
# [65] = molecular target: SpHof1-3
# Summary of the method: as §1
# [66] = molecular target: SpHse1
# Summary of the method: as §1
# [67] = molecular target: SpLsb1
# Summary of the method: as §1
# [68] = molecular target: SpLsb4
# Summary of the method: as §1
# [69] = molecular target: SpMyo1
# Summary of the method: as §1
# [70] = molecular target: SpNbp2
# Summary of the method: as §1
# [71] = molecular target: SpPex13
# Summary of the method: as §1
# [72] = molecular target: SpRvs167
# Summary of the method: as §1
# [73] = molecular target: SpSla1-D1-D2
# Summary of the method: as §1
# [74] = molecular target: SpSla1-D3
# Summary of the method: as §1
binder,measurement,setting,value
SKIRPTPRKPSRMAT,SPOT peptide array binding signal intensity,[1],1550
same,SPOT peptide array binding signal intensity,[2],642
same,SPOT peptide array binding signal intensity,[3],47
same,SPOT peptide array binding signal intensity,[4],77
same,SPOT peptide array binding signal intensity,[5],53
same,SPOT peptide array binding signal intensity,[6],3
same,SPOT peptide array binding signal intensity,[7],40
same,SPOT peptide array binding signal intensity,[8],69.2
same,SPOT peptide array binding signal intensity,[9],263
same,SPOT peptide array binding signal intensity,[10],69.2
same,SPOT peptide array binding signal intensity,[11],176
same,SPOT peptide array binding signal intensity,[12],7
same,SPOT peptide array binding signal intensity,[13],1050
same,SPOT peptide array binding signal intensity,[14],9.17
same,SPOT peptide array binding signal intensity,[15],39.5
same,SPOT peptide array binding signal intensity,[16],100
same,SPOT peptide array binding signal intensity,[17],23.8
same,SPOT peptide array binding signal intensity,[18],3050
same,SPOT peptide array binding signal intensity,[19],5280
same,SPOT peptide array binding signal intensity,[20],806
same,SPOT peptide array binding signal intensity,[21],34.5
same,SPOT peptide array binding signal intensity,[22],270
same,SPOT peptide array binding signal intensity,[23],208
same,SPOT peptide array binding signal intensity,[24],108
same,SPOT peptide array binding signal intensity,[25],208
same,SPOT peptide array binding signal intensity,[26],2.5
same,SPOT peptide array binding signal intensity,[27],30.5
same,SPOT peptide array binding signal intensity,[28],2.75
same,SPOT peptide array binding signal intensity,[29],2040
same,SPOT peptide array binding signal intensity,[30],8.5
same,SPOT peptide array binding signal intensity,[31],437
same,SPOT peptide array binding signal intensity,[32],110
same,SPOT peptide array binding signal intensity,[33],23
same,SPOT peptide array binding signal intensity,[34],60
same,SPOT peptide array binding signal intensity,[35],1470
same,SPOT peptide array binding signal intensity,[36],104
same,SPOT peptide array binding signal intensity,[37],1260
same,SPOT peptide array binding signal intensity,[38],73.5
same,SPOT peptide array binding signal intensity,[39],14
same,SPOT peptide array binding signal intensity,[40],32.5
same,SPOT peptide array binding signal intensity,[41],39
same,SPOT peptide array binding signal intensity,[42],25
same,SPOT peptide array binding signal intensity,[43],21
same,SPOT peptide array binding signal intensity,[44],10
same,SPOT peptide array binding signal intensity,[45],1130
same,SPOT peptide array binding signal intensity,[46],328
same,SPOT peptide array binding signal intensity,[47],3.5
same,SPOT peptide array binding signal intensity,[48],2130
same,SPOT peptide array binding signal intensity,[49],117
same,SPOT peptide array binding signal intensity,[50],0.5
same,SPOT peptide array binding signal intensity,[51],4
same,SPOT peptide array binding signal intensity,[52],1100
same,SPOT peptide array binding signal intensity,[53],124
same,SPOT peptide array binding signal intensity,[54],865
same,SPOT peptide array binding signal intensity,[55],346
same,SPOT peptide array binding signal intensity,[56],2180
same,SPOT peptide array binding signal intensity,[57],202
same,SPOT peptide array binding signal intensity,[58],1300
same,SPOT peptide array binding signal intensity,[59],27.5
same,SPOT peptide array binding signal intensity,[60],284
same,SPOT peptide array binding signal intensity,[61],1.5
same,SPOT peptide array binding signal intensity,[62],6
same,SPOT peptide array binding signal intensity,[63],107
same,SPOT peptide array binding signal intensity,[64],43
same,SPOT peptide array binding signal intensity,[65],235
same,SPOT peptide array binding signal intensity,[66],180
same,SPOT peptide array binding signal intensity,[67],5
same,SPOT peptide array binding signal intensity,[68],3850
same,SPOT peptide array binding signal intensity,[69],9.5
same,SPOT peptide array binding signal intensity,[70],178
same,SPOT peptide array binding signal intensity,[71],30
same,SPOT peptide array binding signal intensity,[72],957
same,SPOT peptide array binding signal intensity,[73],33
same,SPOT peptide array binding signal intensity,[74],49.5
